Source: PubChem BioAssay (NCI)
The panel holds about 83,000 compounds, 20% with a hit somewhere; the sample as a whole holds those more often.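 Activity criterion: percent growth below 10, measured after cells in 96-well plates were exposed to a single compound concentration for 48 hours.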 Unmarked numbers belong to inactive results. Active and inactive are the calls of the source.

Tests used:
Experiment in all cases: NCI-60 one-dose screen, 48 h (100 = growth as untreated, 0 = no growth, -100 = all killed)
Settings in all cases: 10 µM unless noted
[1] = test system: EKVX NSCLC
[2] = test system: SN12C renal
[3] = test system: UO-31 renal
[4] = test system: TK-10 renal
[5] = test system: ACHN renal
[6] = test system: A498 renal
[7] = test system: CCRF-CEM leukemia
[8] = test system: SR leukemia
[9] = test system: OVCAR-8 ovarian
[10] = test system: OVCAR-5 ovarian
[11] = test system: OVCAR-4 ovarian
[12] = test system: SK-OV-3 ovarian
[13] = test system: OVCAR-3 ovarian
[14] = test system: HS 578T breast
[15] = test system: NCI/ADR-RES ovarian
[16] = test system: T-47D breast
[17] = test system: MOLT-4 leukemia
[18] = test system: RPMI-8226 leukemia
[19] = test system: IGROV1 ovarian

Row | SMILES | growth [1] | growth [2] | growth [3] | growth [4] | growth [5] | growth [6] | growth [7] | growth [8] | growth [9] | growth [10] | growth [11] | growth [12] | growth [13] | growth [14] | growth [15] | growth [16] | growth [17] | growth [18] | growth [19]
1 | c1cnc2ccc3ncccc3c2c1 | 101% | 101% | 76.8% | 127% | 82.1% | 96.5% | 98.9% | 82% | 95.4% | 164% | 110% | 106% | 103% | 109% | 128% | 116% | – | – | –
2 | CCCCOc1ccc(C(C)(C)c2ccc(OCCCC)cc2)cc1 | 143% | 100% | 80.5% | 107% | 109% | 126% | 97.7% | 92.6% | – | 109% | 108% | 94.6% | 106% | 105% | 101% | 90.2% | 99.7% | 91% | 103%
3 | CN=C(NC)N/N=C(C)\C=N\NC(=NC)NC | 101% | 96.4% | 83.7% | 127% | 101% | 96.3% | 106% | – | 102% | – | 112% | 101% | 107% | 102% | 107% | 109% | 101% | 127% | 112%
4 | NC(=O)NN=C(C1CC1)C1CC1 | 103% | 108% | 82.1% | 101% | 95.4% | 107% | 125% | – | 123% | 101% | 104% | 104% | 106% | 97% | 105% | 107% | 82.8% | 114% | 109%
5 | C[n+]1c2ccccc2c(NC2CCNCC2)c2[nH]c3ccccc3c21 | 10.3% | -17.5% (active) | 67.3% | 29.5% | 71.1% | 51.7% | -10.9% (active) | – | 15.2% | 36.3% | 4.1% (active) | -0.545% (active) | -1.97% (active) | -38% (active) | 96.5% | -9.19% (active) | -12.8% (active) | -40.8% (active) | -20.9% (active)
6 | O=C(/C=C/c1ccccc1Cl)c1ccc(O)cc1 | 84.8% | 67.3% | 43.6% | 78.6% | 78.9% | 91.9% | 30.6% | 27.9% | 96.8% | 138% | 63.3% | 86% | – | 80.5% | 97% | 58.8% | 55.1% | – | –
7 | Nc1cc(Cl)c(S(N)(=O)=O)cc1S(N)(=O)=O | 111% | 109% | 102% | 97.5% | 101% | 116% | 95.7% | 123% | 115% | 102% | 96.6% | 117% | 137% | 106% | 35.1% | 117% | 158% | 122% | –
8 | CCc1ccc(CCN2C(=O)c3ccccc3C2=O)nc1 | 91% | 103% | 137% | 126% | 105% | 120% | 108% | 104% | 102% | 129% | 101% | 98.1% | – | 119% | 128% | 94.8% | 109% | – | –
9 | CC1=CC(=O)C(C(C)=Nc2ccccc2Cl)C(=O)O1 (configuration not stated) | 103% | 105% | 95.8% | 126% | 98.1% | 85.7% | 89.2% | 118% | 96.9% | 151% | 99.5% | 104% | – | 83.6% | 140% | 105% | 101% | – | –
10 | C=C(C)[C@H]1CC/C(C)=C/CC[C@]2(C)O[C@H]2CC/C(COC(C)=O)=C\C1=O | 44.3% | 104% | 69.4% | 117% | 98.9% | 91.1% | 103% | 56.7% | 107% | – | 123% | 111% | 164% | 119% | 102% | 95.1% | 90.2% | -80.2% (active) | 74.4%
11 | CCOC(=O)c1c2c(c(C)n1Cc1ccccc1)-c1nc(N)ncc1CC2 | 88.9% | 102% | 79.7% | 103% | 92.2% | 88.2% | 93.7% | 86.2% | 104% | 78.6% | 105% | 118% | – | 93.6% | 101% | 86.4% | 95.7% | 80% | –
12 | O=C(N1CCC(CN=c2cc3n(-c4ccc(Cl)cc4)c4ccccc4nc-3cc2Nc2ccc(Cl)cc2)CC1)N1CC1 | -62.5% (active) | -76% (active) | -96.3% (active) | -42.9% (active) | -71.7% (active) | -59.9% (active) | – | -74.5% (active) | -67.4% (active) | -78.3% (active) | -74.6% (active) | -63.7% (active) | – | -56.4% (active) | -45.5% (active) | -46.8% (active) | -22.6% (active) | – | -92.3% (active)
13 | C=C(C)[C@H]1CC/C(C)=C/CC[C@]2(C)O[C@H]2CC/C(C=O)=C\C1O (some centres not stated) | 103% | 101% | 58.1% | 106% | 99% | 143% | 137% | 120% | 107% | 101% | 109% | 102% | 124% | 114% | 109% | 102% | 142% | -17.5% (active) | –
14 | COc1c(O)cc2oc3cc(O)c(CC=C(C)C)c(O)c3c(=O)c2c1C/C=C(\C)CCC=C(C)C | 81.5% | -8.91% (active) | 58.3% | 37.3% | 22.6% | 120% | – | -18.2% (active) | 24.4% | 84.7% | 72.6% | 100% | 62% | – | -39% (active) | 77.1% | 6.16% (active) | – | 81.4%
15 | CC(O)c1nc2c(c(=O)n(C)c(=O)n2C)n1C (configuration not stated) | 111% | 104% | 91.1% | 113% | 105% | 105% | 96.3% | 125% | 105% | 104% | 104% | 102% | 108% | 118% | 113% | 97.6% | 117% | – | –
16 | CC(=O)Oc1c(C)c(OC(C)=O)c2c(c1C(C)=O)OC1CC(=O)C(C(C)=O)=C(O)C21C (configuration not stated) | 96.9% | 95.5% | 89% | 109% | 97% | 136% | 102% | – | 105% | 102% | 99% | 98.2% | 118% | 109% | 80.7% | 103% | 64% | 78.3% | –
17 | C/C(=N/N=C(N)N)c1ccc(Cl)cc1 | 87.8% | 90.8% | 78.2% | 55.3% | 96.1% | 188% | 87.9% | 83.3% | 110% | 87.8% | 92.9% | 89.5% | – | 272% | 86.5% | 79.3% | 145% | 89.8% | 14.6%
18 | COc1ccc2nccc(/C=C/c3ccnc4ccc(OC)cc34)c2c1 | 105% | 118% | 97% | 148% | 102% | 87.9% | 59.6% | 21.4% | 68.9% | 117% | 104% | 115% | – | – | 101% | 98.4% | 33.1% | -5.34% (active) | 102%
